A549 viability = Nrf2 qHTS screen for inhibitors: counterscreen for cytotoxicity; A549 ARE-Fluc cells, CellTiter-Fluor viability, 18-24 h; Potency, µM (doses to about 46 µM), actives largely listed as inhibitors; 390,000 tested, 0.16% active
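A549 ARE-Fluc cells in 5% FBS OPTI-MEM, 5000 cells/well, rested 2 h then exposed to compounds in concentration-response for 18-24 h at 37 °C. Viability by CellTiter-Fluor fluorescence (Ex 405/Em 525) after 30 min; luciferase luminescence (BugLite, 15 min, RT) read afterwards.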
miR-21 reporter = qHTS Assay for Modulators of miRNAs and/orActivators of miR-21. Potency, µM (doses to about 38.3 µM), most hits filed as activators. HeLa miR-21 FLuc reporter, luciferase, 48 h. 340,000 tested, under 10 active;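 also: miR-21 action dims this reporter so a rising signal means less miR-21 action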
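HeLa cells endogenously expressing miR-21, stably carrying CMV-driven firefly luciferase with a downstream miR-21 binding site, 2000 cells/well. Titrations up to approximately 40 uM, 48 hours; luciferase luminescence read.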
Nrf2 ARE act = qHTS of Nrf2 Activators; AREc32 ARE-luciferase reporter (MCF7-derived line), luminescence, 24 h; Potency, µM (series often up to 46.1 µM), usual class: activators; 410,000 tested, 0.31% active; also: nearly all actives have a fitted effect of over 65% in size
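AREc32_Fluc, 1000 cells/well, OPTI-MEM + 5% FBS, o/n 37 deg C 5% CO2; 23 nL cpd by pin tool, 24 hr; Steady-Glo 30 min RT, luminescence.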
p53 reactivator = qHTS assay for re-activators of p53 using a Luc reporter; H1299 p53-A138V BP100-luciferase reporter, luminescence, 24 h; Potency, µM (highest dose often 92.2 µM), hits mostly activators; 320,000 tested, 0.063% active; also: nearly all actives have a fitted effect of over 45% in size
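H1299 (p53-null), stable ts p53-A138V + BP100-Luc; 1000 cells/well, Opti-MEM/10% FBS; cpd 4 pt, 1:5; 24 h, 37 deg C, 5% CO2; detection reagent 10 min RT; luminescence.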
Nrf2 block = Nrf2 qHTS screen for inhibitors. A549 ARE-Fluc reporter, luciferase luminescence, 18-24 h. Potency, µM (titrated, usually from 46 µM), usual class: inhibitors. 360,000 tested, 2.1% active. AID 504444, 2011; also: nearly all actives have a fitted effect of over 60% in size
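A549 ARE_Fluc cells (5000/well, 5% FBS OPTI-MEM) pre-incubated 2 h, then treated with compounds 18-24 h at 37C/5% CO2 in concentration-response. CellTiter-Fluor viability read first; BugLite luciferase luminescence after 15 min at room temperature gives Nrf2 activity.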
ClpP mod = qHTS Assay for Activators of ClpP; ATP-dependent Clp protease proteolytic subunit (Bacillus subtilis (strain 168)), P80244; purified B. subtilis ClpP, FRET peptide cleavage, 20 min; Potency, µM (doses to about 57.5 µM); 340,000 tested, 1.9% active; AID 651965, 2013; active = well fitted falling curve with a large enough effect; inconclusive = small, poorly fitted or top-dose-only effect; inactive = no such curve, though single readings can be large or run the other way; also: the source files actives as falling curves though it sought activators and does not explain the sign; nearly all actives have a fitted effect of over 65% in size
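Buffer: 100 mM Tris/HCl pH8, 100 mM KCl, 0.05% low protease BSA, 2.5% glycerol, 0.01% Tween-20. ClpP 10 microg/mL final; 20 min RT; delta FRET normalized to ADEP and DMSO controls.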
Numbers stand for hits; . = inactive; ? = inconclusive; / = no result given. Rows were chosen to be rich in hits. Some 3.7% of all compounds tested hit in one or more screens of this group. Unless noted, calls follow the shape of the dose curve; as a rule, active = well fitted curve in the direction sought with a large enough effect; inconclusive = small, poorly fitted or top-dose-only effect, or another doubt; inactive = no such curve, though single readings can be large; an effect the other way counts as inactive or inconclusive.

SMILES	A549 viability	miR-21 reporter	Nrf2 ARE act	p53 reactivator	Nrf2 block	ClpP mod
CC(C)C(=O)NC(c1ccco1)c1c(O)ccc2ccccc12 (stereo not given)	.	.	.	.	.	22µM
Cc1cccc(C)c1OCc1cc(C(=O)N2CC3C[C@@H]4CC2C[C@H](C3)C4)no1	.	.	.	.	.	.
COc1ccccc1-c1nc(C#N)c(N2CCN(c3ccccc3)CC2)o1	.	.	.	.	.	28µM
O=C(c1ccc(N2CCN(C(=O)c3ccc(F)c(F)c3)CC2)cc1)c1cccc(F)c1	.	.	.	.	16µM	.
CCOC(=O)C1=C(C)NC2=C(C(=O)CCC2)C1c1cccs1 (stereo not given)	.	.	.	.	/	?
COCCN(C(=O)COC(=O)c1oc2ccc(OC)cc2c1C)c1c(N)n(Cc2ccccc2)c(=O)[nH]c1=O	.	.	.	.	.	13µM
COc1ccc(NC(=O)NCc2c(-n3cccc3)sc3c2CCCC3)c(OC)c1	.	.	.	/	.	.
COc1cccc(C(=O)Nc2ccc(C(=O)OCc3cc(=O)n4cc(C)sc4n3)cc2)c1	.	.	.	/	/	.
N#Cc1nc(-c2ccc(Cl)cc2)oc1NCc1ccco1	.	.	?	.	?	11µM
O=C(/C=C/Nc1ccc(F)cc1)c1ccco1	.	.	?	45µM	?	.
O=C(NCc1ccccc1Cl)c1ccc(CS(=O)(=O)c2ccc(Br)cc2)o1	?	.	.	/	23µM	.
CC(=O)c1ccc(N2CCN(c3ccc(C(N)=O)cc3[N+](=O)[O-])CC2)cc1	.	.	.	.	.	.
COc1ccc(-c2ccc(C(C)=O)cc2)cc1C1C2C=CCCC2(C)C(=O)N1Cc1ccccc1 (stereo not given)	?	/	/	/	16µM	/
COc1ccc(CNC(=O)CCCCCn2c(=O)[nH]c3ccccc3c2=O)cc1	.	.	.	/	/	?
Cc1ccc2c(c1)nnn2C1CCN(S(=O)(=O)c2ccc(C(=O)N3C(C)CCCC3C)cc2)CC1 (stereo not given)	?	.	.	.	10µM	.
CSc1nc2nccc(-c3ccc(-c4ccccc4)cc3)n2n1	.	.	.	.	?	28µM
COc1ccc(-c2ccc(C(C)=O)cc2)cc1[C@H]1[C@@H]2C=CCC[C@@]2(C)C(=O)N1Cc1ccccc1	.	.	.	.	21µM	?
Cc1c2cnn(CC(=O)NCc3ccc(F)cc3)c(=O)c2c(C)n1Cc1ccccc1Cl	.	.	.	/	.	.
CCC(CC)C(=O)N(C)c1c(C)nc2c(OCc3cc(Cl)cc(Cl)c3)cccn12	/	/	.	/	/	.
CCN(CC)C(=O)CSc1nc2c(c(=O)n(C)c(=O)n2C)n1Cc1ccccc1	.	.	.	/	.	.
O=C(O)CSc1ccc2nnc(-c3cccnc3)n2n1	.	.	.	.	.	?
COc1cc(C(=O)Nc2sc(C)c(C)c2C(=O)O)cc(OC)c1OC	.	.	.	.	.	/
COC(=O)C1=CN(CC2CCCO2)C=C(C(=O)OC)C1c1cc(OC)c(OC)c(OC)c1 (stereo not given)	.	.	.	/	.	25µM
Cc1cc(NC(=O)CCCn2c(C)c3cnn(-c4ccccc4)c(=O)c3c2C)ccc1Br	.	.	.	/	.	.
CCOC(=O)c1cnn(-c2nc3c(C)cccc3s2)c1C	.	.	.	.	?	.
SMILES	A549 viability	miR-21 reporter	Nrf2 ARE act	p53 reactivator	Nrf2 block	ClpP mod
COc1ccc(OC)c(-c2cc(C(=O)NC(C)c3ccccc3)no2)c1 (stereo not given)	.	.	.	/	.	.
COc1ccc(-c2csc3nc(C)nc(N4CCCCC4)c23)cc1OC	.	.	16µM	.	.	/
O=C(NC(=S)Nc1ccc(NC(=O)c2cccs2)cc1)c1cc2ccccc2o1	.	.	.	.	?	.
Cc1nnc(N2CCN(c3ccc(Cl)cc3)CC2)c2c1nnn2Cc1ccc(F)cc1	.	.	.	/	.	?
COC(=O)c1c(NC(=O)/C=C/C(=O)O)sc(C)c1-c1ccc(C(C)C)cc1	.	.	10µM	.	?	.
CCOc1ccc(CCNC(=O)c2cc3cccc4c3n2CCS4)cc1	.	.	.	/	.	22µM
CCN(CC(=O)NCc1cccs1)C(=O)c1ccc(S(=O)(=O)N(C)c2ccccc2)cc1	.	/	.	.	.	22µM
CCS(=O)(=O)c1c(Nc2cc(C)ccc2C)sc(C(=O)c2ccccc2)c1N	.	?	.	/	23µM	.
COc1ccccc1C(=O)NC1(C(F)(F)F)C(=O)Nc2c1c(=O)[nH]c(=O)n2-c1ccc(F)cc1 (stereo not given)	.	.	.	/	?	.
O=C(CCl)Nc1cc2[nH]c(=O)[nH]c2cc1Br	23µM	?	?	.	21µM	/
CC(C)(C)OC(=O)CNC(=O)c1[nH]cnc1C(=O)NCCCCCN	.	/	.	.	.	.
Cc1cc(F)ccc1NC(=O)C1CCC(CNS(=O)(=O)c2ccc3c(c2)CCCC(=O)N3)CC1 (stereo not given)	.	.	.	/	.	.
CNC(=O)Cn1ncc2c3ccccc3n(C)c2c1=O	.	.	.	.	.	.
CCOc1ccc(CN2CCNC(=O)C2CC(=O)NCCN2CCOC2=O)cc1 (stereo not given)	.	.	.	.	.	28µM
CCCc1cc(=O)[nH]c(SCc2nc(-c3ccc(C)cc3)no2)n1	.	.	.	/	/	.
CC(=O)N1CCN(S(=O)(=O)c2cccc(C(=O)OCc3ccc(C(C)(C)C)cc3)c2)CC1	.	/	.	.	23µM	.
O=c1oc2ccccc2n1CCCOc1ccccc1Cl	.	.	.	/	?	.
CC(=O)c1cccc(Nc2nn(-c3ccc(OC(F)(F)F)cc3)nc2C(C)=O)c1	.	.	.	/	?	.
Cc1cccc(Cl)c1NC(=O)N1CCN(c2ccnc3cc(Cl)ccc23)CC1	.	.	.	.	9.2µM	.
CCOc1ccc(-c2cc(NC(=O)c3ccccc3)c(C(=O)OC)s2)cc1	.	.	.	/	.	35µM
CCc1ccccc1NS(=O)(=O)c1ccc2c(c1)CC(=O)N2	.	?	.	/	.	.
